PubChem BioAssay AID1159580 (chemical genetic matrix, 2015)
Among all 5,500 compounds or so, about 2,000 (36%) were called active. Another 18% or so got no clear call; they are omitted. Cut-off read from the data, not from the text of the source: active = normalized growth mostly below about 0.91 (no sharp cut-off); inconclusive = no clear call, values can overlap the other calls; inactive = mostly above about 0.92. This is one part of the list.

Assay: chemical genetic growth profiling, strain panel (AID 1159580);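 note: tested at 20 µM; growth read once vehicle control cultures reached saturation at 30 °C; 1 = growth at the plate median or of vehicle wells; lower values mean less growth of the strain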
Details: S. cerevisiae deletion strains, growth OD
[1] = locus YAR019C, strain CDC15, stronger effect = lower value
[2] = locus YBL105C, strain PKC1, stronger effect = lower value
[3] = locus YBR135W, strain CKS1, stronger effect = lower value
[4] = locus YBR136W, strain MEC1, stronger effect = lower value
[5] = locus YBR160W, strain CDC28, stronger effect = lower value
[6] = locus YDL017W, strain CDC7, stronger effect = lower value
[7] = locus YDL028C, strain MPS1, stronger effect = lower value
[8] = locus YDL101C, strain DUN1, stronger effect = lower value
[9] = locus YDL108W, strain KIN28, stronger effect = lower value
[10] = locus YDL132W, strain cdc53, stronger effect = lower value
[11] = locus YDL214C, strain PRR2, stronger effect = lower value
[12] = locus YDR052C, strain DBF4, stronger effect = lower value
[13] = locus YDR054C, strain cdc34, stronger effect = lower value
[14] = locus YDR226W, strain ADK1, stronger effect = lower value
[15] = locus YDR477W, strain SNF1, stronger effect = lower value
[16] = locus YER123W, strain YCK3, stronger effect = lower value
[17] = locus YER133W, strain GLC7, stronger effect = lower value
[18] = locus YFL009W, strain cdc4, stronger effect = lower value
[19] = locus YFL029C, strain CAK1, stronger effect = lower value
[20] = locus YFR003C, strain YPI1, stronger effect = lower value
[21] = locus YFR019W, strain FAB1, stronger effect = lower value
[22] = locus YFR028C, strain CDC14, stronger effect = lower value
[23] = locus YGR040W, strain KSS1, stronger effect = lower value
[24] = locus YGR052W, strain FMP48, stronger effect = lower value
[25] = locus YGR092W, strain DBF2, stronger effect = lower value
[26] = locus YHR030C, strain SLT2, stronger effect = lower value
[27] = locus YHR079C, strain IRE1, stronger effect = lower value
[28] = locus YHR082C, strain KSP1, stronger effect = lower value
[29] = locus YHR205W, strain SCH9, stronger effect = lower value
[30] = locus YIL147C, strain SLN1, stronger effect = lower value
[31] = locus YJL095W, strain BCK1, stronger effect = lower value
[32] = locus YJL128C, strain PBS2, stronger effect = lower value
[33] = locus YJL157C, strain FAR1, stronger effect = lower value
[34] = locus YJR016C, strain ILV3, stronger effect = lower value
[35] = locus YJR066W, strain TOR1 (second series), stronger effect = lower value
[36] = locus YJR066W, strain TOR1, stronger effect = lower value
[37] = locus YKL048C, strain ELM1, stronger effect = lower value
[38] = locus YKL067W, strain YNK1, stronger effect = lower value
[39] = locus YKL101W, strain HSL1, stronger effect = lower value
[40] = locus YKL193C, strain SDS22, stronger effect = lower value
[41] = locus YKL203C, strain TOR2, stronger effect = lower value
[42] = locus YLR113W, strain HOG1, stronger effect = lower value
[43] = locus YLR133W, strain CKI1, stronger effect = lower value
[44] = locus YLR403W, strain SFP1, stronger effect = lower value
[45] = locus YML070W, strain DAK1, stronger effect = lower value
[46] = locus YMR001C, strain CDC5, stronger effect = lower value
[47] = locus YMR205C, strain PFK2 (second series), stronger effect = lower value
[48] = locus YMR277W, strain FCP1, stronger effect = lower value
[49] = locus YNL006W, strain LST8, stronger effect = lower value
[50] = locus YNL020C, strain ARK1, stronger effect = lower value
[51] = locus YNL161W, strain CBK1, stronger effect = lower value
[52] = locus YNL183C, strain NPR1, stronger effect = lower value
[53] = locus YNL207W, strain RIO2, stronger effect = lower value
[54] = locus YNL222W, strain SSU72, stronger effect = lower value
[55] = locus YNL307C, strain MCK1 (second series), stronger effect = lower value
[56] = locus YOL078W, strain AVO1, stronger effect = lower value
[57] = locus YOL136C, strain PFK27, stronger effect = lower value
[58] = locus YOR061W, strain CKA2, stronger effect = lower value
[59] = locus YOR119C, strain RIO1, stronger effect = lower value
[60] = locus YOR231W, strain MKK1, stronger effect = lower value
[61] = locus YOR329C, strain SCD5, stronger effect = lower value
[62] = locus YPL031C, strain PHO85, stronger effect = lower value
[63] = locus YPL153C, strain RAD53, stronger effect = lower value
[64] = locus YPL204W, strain HRR25, stronger effect = lower value
[65] = locus YPL209C, strain IPL1, stronger effect = lower value
[66] = locus YPL256C, strain CLN2, stronger effect = lower value
[67] = locus YPR025C, strain CCL1, stronger effect = lower value
[68] = locus YPR106W, strain ISR1, stronger effect = lower value
[69] = locus YPR111W, strain DBF20, stronger effect = lower value
[70] = strain NNK1, stronger effect = lower value
[71] = strain TSCII, stronger effect = lower value

Measured: normalized growth

O=C(NC(=S)Nc1cccc(C(F)(F)F)c1)c1ccc2nonc2c1
inactive: [1] 0.956 | [2] 0.968 | [3] 0.93 | [4] 0.952 | [5] 0.96 | [6] 0.96 | [7] 0.952 | [8] 0.957 | [9] 0.957 | [10] 0.967 | [11] 0.973 | [12] 0.978 | [13] 0.94 | [14] 0.957 | [15] 0.896 | [16] 0.971 | [17] 0.95 | [18] 0.944 | [19] 0.961 | [20] 0.96 | [21] 1 | [22] 0.944 | [23] 0.907 | [24] 1.04 | [25] 0.989 | [27] 0.949 | [28] 0.912 | [29] 0.907 | [30] 0.952 | [31] 0.778 | [32] 0.978 | [33] 0.974 | [34] 0.93 | [35] 0.938 | [36] 0.838 | [37] 0.968 | [38] 0.979 | [39] 0.956 | [40] 0.953 | [41] 0.972 | [43] 0.966 | [44] 0.968 | [45] 0.953 | [46] 0.957 | [47] 0.959 | [48] 0.953 | [49] 0.961 | [50] 0.962 | [51] 0.954 | [52] 0.852 | [53] 0.962 | [54] 0.947 | [55] 0.974 | [56] 0.953 | [57] 0.991 | [58] 0.967 | [59] 1.02 | [60] 0.863 | [61] 0.969 | [62] 0.912 | [63] 0.905 | [64] 0.936 | [65] 0.945 | [67] 0.951 | [68] 0.973 | [69] 0.936 | [70] 0.954 | [71] 0.939
active: [26] 0.774 | [42] 0.713 | [66] 0.831

FC(F)(F)c1cccc(NC(=S)Nc2ccccc2)c1
inactive: [1] 0.983 | [2] 0.98 | [3] 0.975 | [4] 0.979 | [5] 0.981 | [6] 0.987 | [7] 0.98 | [8] 0.989 | [9] 0.978 | [10] 0.966 | [11] 0.949 | [12] 0.996 | [13] 0.982 | [14] 0.98 | [15] 0.954 | [16] 0.96 | [17] 0.958 | [18] 0.973 | [19] 0.983 | [20] 0.982 | [21] 0.962 | [22] 0.967 | [23] 0.941 | [24] 0.974 | [25] 0.883 | [26] 1 | [27] 1.04 | [28] 1 | [29] 0.951 | [30] 0.977 | [31] 0.882 | [32] 0.959 | [33] 0.941 | [34] 0.968 | [35] 0.897 | [36] 0.989 | [37] 1 | [38] 0.961 | [39] 0.955 | [40] 0.973 | [41] 0.995 | [42] 0.962 | [43] 0.947 | [44] 0.899 | [45] 0.966 | [46] 0.98 | [47] 0.991 | [48] 0.97 | [49] 0.985 | [50] 0.974 | [51] 0.981 | [52] 1 | [53] 0.967 | [54] 0.981 | [55] 0.896 | [56] 0.967 | [57] 0.95 | [58] 0.952 | [59] 1.02 | [60] 0.95 | [61] 0.989 | [62] 0.952 | [63] 0.954 | [64] 0.934 | [65] 0.978 | [66] 1.1 | [67] 0.982 | [68] 0.987 | [69] 0.969 | [70] 0.982 | [71] 0.975
